Hits are enriched below; roughly 18% of the tested compounds scored in any of these assays.
VP16 counter: counter-screen for ROR gamma inhibitors: Gal4-VP16 reporter | hit rate 3.5% among 310,000 | Potency, µM (doses to about 53.6 µM), without a hit: at the highest dose activity, negative = inhibition, actives largely listed as inhibitors | AID 2546 | Drosophila S2 Gal4-VP16 UAS-luciferase, luminescence, 20 h;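 further: Gal4-VP16 expression switched on by copper sulfate through the metallothionein promoter; potency means the concentration at half of the fitted maximal effect; nearly all actives have a fitted effect of over 50% in size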
RORgamma inh: blocks mouse ROR gamma transcriptional activity. P51450. hit rate 5.4% among 310,000. Drosophila S2 Gal4-RORgamma UAS-luciferase reporter, 20 h. Potency, µM (series often up to 53.6 µM), without a hit: at the top dose activity change, negative = inhibition, most hits filed as inhibitors; further: potency means the concentration at half of the fitted maximal effect; nearly all actives have a fitted effect of over 60% in size
Target sequence (P51450 whole entry, looked up, the tested form may be a part): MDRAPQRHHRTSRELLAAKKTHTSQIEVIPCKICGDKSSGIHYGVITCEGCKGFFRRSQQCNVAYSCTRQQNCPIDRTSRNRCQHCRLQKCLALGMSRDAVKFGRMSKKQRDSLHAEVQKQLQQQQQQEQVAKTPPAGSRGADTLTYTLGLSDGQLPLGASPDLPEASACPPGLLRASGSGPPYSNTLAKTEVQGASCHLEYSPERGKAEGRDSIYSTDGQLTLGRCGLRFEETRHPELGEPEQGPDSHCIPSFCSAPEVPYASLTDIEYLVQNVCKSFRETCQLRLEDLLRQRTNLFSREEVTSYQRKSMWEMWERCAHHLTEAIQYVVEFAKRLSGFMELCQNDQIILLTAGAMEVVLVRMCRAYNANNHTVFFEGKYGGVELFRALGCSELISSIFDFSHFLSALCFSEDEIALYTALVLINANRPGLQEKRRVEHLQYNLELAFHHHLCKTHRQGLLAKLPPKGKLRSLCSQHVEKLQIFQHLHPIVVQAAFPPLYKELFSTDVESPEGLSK
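Stably transfected Drosophila Schneider cells are the test system, with ROR gamma fused to Gal4 and luciferase under UAS control; luminescence is read after 20 hr of 700 uM copper sulfate induction at ambient temperature.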
LDHA inh: blocks human lactate dehydrogenase A. P00338. purified LDHA, NADH/diaphorase-resazurin fluorescence; hits give low values. AID 1347041. hit rate 0.15% among 480,000. activity change, % (values are at about 110 or 230 µM); in the data active means activity change below about -30%; inconclusive means mostly about -25% to -30%;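 further: plate controls were DMSO wells for no effect and wells without enzyme for full effect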
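Enzyme activity of human lactate dehydrogenase 5 (2 nM; 0.06 mM NADH, 0.2 mM pyruvate, 5 min, RT) is measured via a resazurin/diaphorase fluorescence readout of residual NADH.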
TDP1 cell CPT: DT40-hTDP1 cell growth loss with CPT; Potency, µM (top dose mostly 46.2 µM), for the others: top-dose activity change, negative = growth inhibition, most hits filed as inhibitors; AID 686979; chicken DT40 Tdp1-/-;hTDP1 cells + 20 nM CPT, ATP luminescence, 48 h; hit rate 12% among 420,000; further: potency means the concentration at half of the fitted maximal effect; nearly all actives have a fitted effect of over 55% in size
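Cell growth measured by CellTiter-Glo luminescence after a minimum 48 h, 37 C compound exposure with 20 nM CPT in Tdp1-knockout DT40 cells stably expressing hTDP1, seeded 400/well; qHTS titration format.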
IL-1B inflam inh: inflammasome signaling inhibition, IL-1 beta readout | THP-1 LPS/ATP IL-1B secretion, AlphaLISA, 16 h; hits give low values | activity change, % at 57.5 µM | hit rate 4.7% among 360,000 | AID 743279; in the data active means activity change below about -50%; inconclusive means mostly about -30% to -49%
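Secreted IL-1B measured by AlphaLISA bead assay after 16 h compound exposure of THP-1 cells; compounds (final up to 57.5 uM) added 1 h before LPS (250 ng/mL) and ATP (1.25 mM) stimulation; lower signal means less secretion.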
DT40 TDP1 no CPT: qHTS for Inhibitors of human tyrosyl-DNA phosphodiesterase 1 (TDP1): qHTS in cells in absence of CPT; DT40 Tdp1-/- hTDP1 cells, no CPT, ATP luminescence, 48 h; Potency, µM (titrated, usually from 46.2 µM), without a hit: at the highest dose activity change, negative = growth inhibition, actives largely listed as inhibitors; hit rate 15% among 420,000; further: potency means the concentration at half of the fitted maximal effect; nearly all actives have a fitted effect of over 55% in size
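Stably hTDP1-transfected Tdp1-null chicken DT40 cells were treated with library compounds minus camptothecin and grown for at least 48 hr at 37 °C, after which cellular ATP was quantified by luminescence.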
* marks the source's active call; other numbers are inactive results; [ ] = another dose, or the depositor's remark. Unless noted, the call rests on the fitted dose curve; in most records, active means well fitted curve in the direction sought with a large enough effect; inconclusive means small, poorly fitted or top-dose-only effect, or another doubt; inactive means no such curve, though single readings can be large; an effect the other way counts as inactive or inconclusive. Unless noted, on the % scale 0 is the no-effect control and ±100 the full control effect.

Results for CCOC(=O)c1c(C)[nH]c(C(=O)COC(=O)/C=C/c2ccc(OC(F)F)cc2)c1C ?
VP16 counter: 3%; RORgamma inh: -32%; LDHA inh: -1; TDP1 cell CPT: -24%; IL-1B inflam inh: 13; DT40 TDP1 no CPT: -13%

What do the screens show for `CC(=O)c1cccc(NC(=O)C2CC3CCCC(C2)C3=O)c1` (stereo unspecified)?
LDHA inh: 2

How did CC1=C(C(=O)N2CCCCCC2)CC(CC(=O)NCc2cccs2)C(=O)N1CCC1=CCCCC1 (stereo unspecified) do in these assays?
LDHA inh: -2; TDP1 cell CPT: 16µM*; IL-1B inflam inh: 0; DT40 TDP1 no CPT: 23µM*

How did Cc1ccc(CN2CCN(CC(=O)N/N=C/c3ccccc3F)CC2)cc1 do in these assays?
VP16 counter: 25%; RORgamma inh: 29%; LDHA inh: -10; TDP1 cell CPT: -1%; IL-1B inflam inh: inconclusive; DT40 TDP1 no CPT: 1%

What do the screens show for `Cc1ccccc1C(=O)NCc1nc2cccnc2n1Cc1ccccc1`?
LDHA inh: -3; TDP1 cell CPT: inconclusive; DT40 TDP1 no CPT: inconclusive

How did CC1CN(S(=O)(=O)c2cccc(C(=O)N(C)C3CCCCC3)c2)CC(C)O1 (stereo unspecified) do in these assays?
LDHA inh: -8; TDP1 cell CPT: 18µM*; IL-1B inflam inh: 38; DT40 TDP1 no CPT: 10µM*

How did c1ccc(-c2csc(NNC3=NCCCCC3)n2)cc1 do in these assays?
VP16 counter: inconclusive; RORgamma inh: inconclusive; LDHA inh: -2; TDP1 cell CPT: 2.1µM*; IL-1B inflam inh: -13; DT40 TDP1 no CPT: 1.8µM*

How did Cc1cccc(C)c1NC(=O)Nc1nc(C(N)c2ccccc2Cl)cs1 (stereo unspecified) do in these assays?
LDHA inh: -10; TDP1 cell CPT: inconclusive; IL-1B inflam inh: -19; DT40 TDP1 no CPT: 16µM*

Results for C(=N\n1cnnc1)/c1cn(Cc2ccccc2)c2ccccc12 ?
VP16 counter: 9%; RORgamma inh: 3%; LDHA inh: 3; TDP1 cell CPT: -12%; IL-1B inflam inh: -12; DT40 TDP1 no CPT: -22%

Results for CCCc1cc(=O)oc2c3c(c4c(c12)OC(C)(C)C=C4)OC(C)C(C)C3O (stereo unspecified) ?
VP16 counter: inconclusive; RORgamma inh: -17%; LDHA inh: 7; TDP1 cell CPT: 8.2µM*; IL-1B inflam inh: -71*; DT40 TDP1 no CPT: 6.5µM*

How did Cc1ccc(NC(=O)N2CCc3ccccc32)cc1C do in these assays?
VP16 counter: inconclusive; RORgamma inh: inconclusive; LDHA inh: -6; TDP1 cell CPT: 7%; IL-1B inflam inh: inconclusive; DT40 TDP1 no CPT: inconclusive

Results for COc1ccc2nc(SCC(=O)N3CCCCC3)c(C#N)cc2c1 ?
VP16 counter: 0%; RORgamma inh: 1%; LDHA inh: 7; TDP1 cell CPT: -6%; IL-1B inflam inh: 15; DT40 TDP1 no CPT: inconclusive

What do the screens show for `COc1cccc(/C=C/C(=O)OCC(=O)Nc2ccc(S(=O)(=O)N3CCCC3)cc2)c1`?
VP16 counter: -9%; RORgamma inh: 29%; LDHA inh: -10; TDP1 cell CPT: 8%; IL-1B inflam inh: -12; DT40 TDP1 no CPT: -27%

How did CCOC(=O)c1[nH]c2c(c1Cc1ccccc1OC)C(=O)CC(c1ccc(OCC)cc1)C2 (stereo unspecified) do in these assays?
LDHA inh: 4; TDP1 cell CPT: 8.2µM*; DT40 TDP1 no CPT: 9.2µM*

What do the screens show for `CC(C)C(=O)N1CCN(c2ccccc2NC(=O)c2cccc(Cl)c2)CC1`?
VP16 counter: 3%; RORgamma inh: -21%; LDHA inh: -4; TDP1 cell CPT: inconclusive; IL-1B inflam inh: inconclusive; DT40 TDP1 no CPT: 16µM*

What do the screens show for `CC(C)N1CCN(c2ccc(OC[C@H]3CO[C@](Cn4cncn4)(c4ccc(Cl)cc4Cl)O3)cc2)CC1`?
LDHA inh: -10; TDP1 cell CPT: inconclusive; IL-1B inflam inh: -24; DT40 TDP1 no CPT: inconclusive

Results for CCOC(=O)c1cc(-c2ccc(S(=O)(=O)Nc3ccccc3CC)s2)on1 ?
LDHA inh: 6

How did CCc1cc2c(COC(=O)c3cccc(NS(C)(=O)=O)c3)cc(=O)oc2cc1O do in these assays?
VP16 counter: -9%; RORgamma inh: -4%; LDHA inh: -4; TDP1 cell CPT: 16µM*; IL-1B inflam inh: -13; DT40 TDP1 no CPT: 10µM*

Results for CC1CCC(CN2C(Nc3ccccc3)=NC[C@@H]2C)CC1 (stereo partly specified) ?
VP16 counter: 6%; RORgamma inh: 0%; LDHA inh: -8; TDP1 cell CPT: 18µM*; IL-1B inflam inh: 0; DT40 TDP1 no CPT: inconclusive

What do the screens show for `Cc1ccc(C(=O)NCCCc2ccccc2)c(Cl)c1`?
VP16 counter: -17%; RORgamma inh: 11µM*; LDHA inh: -3; TDP1 cell CPT: 14%; IL-1B inflam inh: -13; DT40 TDP1 no CPT: 8%

How did COc1ccc(/C=C/C(=O)C2CC2)cc1Cn1nc(C)c([N+](=O)[O-])c1C do in these assays?
VP16 counter: inconclusive; RORgamma inh: 18%; LDHA inh: -3; TDP1 cell CPT: inconclusive; IL-1B inflam inh: -110*; DT40 TDP1 no CPT: inconclusive

What do the screens show for `CCOC(=O)C(NC(=O)c1ccccc1Cl)(Nc1ccc(C(F)(F)F)cc1)C(F)(F)F` (stereo unspecified)?
VP16 counter: -19%; RORgamma inh: -3%; LDHA inh: -6; TDP1 cell CPT: inconclusive; IL-1B inflam inh: -8; DT40 TDP1 no CPT: inconclusive

What do the screens show for `Cc1ccc(C(=O)OCC(=O)Nc2ccccc2)cc1S(=O)(=O)N1CCCCC1`?
LDHA inh: -1; TDP1 cell CPT: -9%; IL-1B inflam inh: -4; DT40 TDP1 no CPT: -8%

What do the screens show for `Cc1ccc(CN=C(Nc2ccccc2)NC2CCCCC2)cc1`?
VP16 counter: -6%; RORgamma inh: 24%; LDHA inh: -2; TDP1 cell CPT: 21µM*; IL-1B inflam inh: -87*; DT40 TDP1 no CPT: 21µM*

How did Cc1cccc(N2CCN(C(=O)c3ccc(Cl)c(S(=O)(=O)N4CCc5ccccc5C4)c3)CC2)c1C do in these assays?
VP16 counter: 5%; RORgamma inh: 10%[10 µM]; LDHA inh: -4; TDP1 cell CPT: inconclusive; IL-1B inflam inh: -10; DT40 TDP1 no CPT: 15µM*

Results for O=C(/C=C/c1ccco1)c1ccccc1 ?
LDHA inh: 7

Results for FC(F)(F)C1(C(F)(F)F)C2C=CC(C2)N1c1ncccn1 (stereo unspecified) ?
LDHA inh: 0

How did Cn1nnnc1NCc1c(F)cccc1Cl do in these assays?
VP16 counter: -10%; RORgamma inh: -2%; LDHA inh: -7; TDP1 cell CPT: -7%; IL-1B inflam inh: 10; DT40 TDP1 no CPT: -5%

Results for O=C(CC1SC(N2CCCC2)=NC1=O)Nc1ccc(C(=O)Nc2ncccc2O)cc1 (stereo unspecified) ?
LDHA inh: 5; TDP1 cell CPT: 15µM*; IL-1B inflam inh: 50; DT40 TDP1 no CPT: 10µM*

How did O=C(NC(NCc1ccccc1)C(Cl)(Cl)Cl)c1cccnc1 (stereo unspecified) do in these assays?
VP16 counter: 0%; RORgamma inh: 11%; LDHA inh: 2; TDP1 cell CPT: -13%; IL-1B inflam inh: 15; DT40 TDP1 no CPT: -18%
